Many of the other results were omitted from the sample, so hits are more common in it than they were.
TTR transcr act: increases transthyretin transcription; SH-SY5Y TTR promoter Gaussia luciferase, luminescence; 100% = recombinant luciferase protein wells; activation, % at 16.7 µM; 92,000 compounds, 1.3% hits; AID 1117267;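 active means activation above the mean of all tested compounds plus 3 SD, cut at about 9.5% in these data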;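 further: cells exposed to compounds for one day before reading; 0% = median of all test compound wells on the plate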
HuH7 TTR inh: counter-screen for TTR activators: TTR transcription inhibitors in HuH7 cells; shares compounds with TTR transcr act; HuH7 TTR promoter-Gaussia luciferase reporter, luminescence; inhibition, % at 16.7 µM; 1,100 compounds, 4% hits; AID 1117279;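 active means average inhibition above the solvent-only control wells' mean plus 3 SD, cut at about 15% in these data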;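 further: 0% = cells with DMSO only and 100% = cells with inhibitor control FD; inhibitors lower well luminescence so higher value means more inhibition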
TTR act confirm: confirmation of human transthyretin transcription activators; shares compounds with TTR transcr act; SHSY5Y TTR promoter Gaussia luciferase, luminescence; 100% = purified Lucia enzyme wells, no cells; activation, % at 16.7 µM; 1,100 tested, under 10 active; AID 1117280;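 active means mean activation above a set limit taken from the earlier primary screen, cut at about 11% in these data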;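 further: 0% = DMSO-treated cells and 100% = recombinant Lucia luciferase without cells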
Numbers without * were called inactive.

COc1ccc(CCNC(=O)Cn2cnc3c(nnn3Cc3ccccc3F)c2=O)cc1OC was read as TTR transcr act 22*, HuH7 TTR inh -10 and TTR act confirm -1.
For CCOC(=O)c1c(C)[nH]c(C)c1C(=O)COC(=O)Cc1ccc(OC)c(OC)c1 the results were TTR transcr act 2.
CC(=O)c1ccc(N2C(=NC(=O)C3CCCO3)SC3CS(=O)(=O)CC32)cc1 (centres undefined) was read as TTR transcr act -2.
For O=C(NNC(=O)c1cccc(Br)c1)Nc1ccc(Cl)cc1 the results were TTR transcr act -1.
For COc1ccccc1C(=O)NC(=O)CSc1cccc[n+]1[O-] the results were TTR transcr act -1.
CCc1nnc(NC(=O)c2cccc(S(=O)(=O)N3CCN(C(C)=O)CC3)c2)s1 was read as TTR transcr act -1.
Screening O=C1Nc2cc(Cl)c(Cl)cc2N(O)N1c1ccc(Cl)c(Cl)c1 returned TTR transcr act 2.
`N/C(Cc1cccs1)=N\OC(=O)COc1ccccc1Cl` gave TTR transcr act 11*, HuH7 TTR inh 11 and TTR act confirm 0.
C#CCOCCOCCOCCNc1nc(N2CCOCC2)nc(N2CCN(C(=O)[C@H](CCC(=O)O)n3cc(C(N)CC(C)C)nn3)CC2)n1 (some centres undefined) was read as TTR transcr act 0.
`O=C1NC(=O)C2(CCCC2c2ccccc2)N1` (centres undefined) gave TTR transcr act 2.
For COC(=O)[C@]12C[C@H](CC(=O)NCc3cccc4ccccc34)C(=O)N(CCC3=CCCCC3)C1=C[C@H](C1CCCC1)O[C@@H]2C the results were TTR transcr act 2.
`Cc1ccc(/C=N/NC(=O)c2ccc(NC(=O)c3ccccc3Cl)cc2)o1` gave TTR transcr act -2.
COc1ccc(NC(=O)Cn2nnc(C(=O)NCc3cccs3)c2N)c(OC)c1 was read as TTR transcr act 2.
Screening NC(=NC(=O)/C=C/c1ccccc1Br)N(CC#Cc1ccccc1)CC#Cc1ccccc1 returned TTR transcr act -1.
COc1cc(-c2cc(C(=O)OCC(=O)NC3CC3)c3ccccc3n2)cc(OC)c1OC was read as TTR transcr act -3.
For CCCCCN1C/C=C\C(c2ccc(OC)cc2)N(Cc2ccc(F)cc2)C(=O)C1 (centres undefined) the results were TTR transcr act 2.
For CC(=O)c1cnc2nc(C)nn2c1C the results were TTR transcr act 1.
Screening C[N+](C)(C)CCCNC(=O)c1ccc(/C=N/O)nc1 returned TTR transcr act 20*, HuH7 TTR inh -7 and TTR act confirm 1.
`CCOC(=O)C1C(=O)CC(C)(O)C(C(=O)OCC)C1c1cccc(OC)c1` (centres undefined) gave TTR transcr act 3.
Screening O=S1(=O)c2c(cccc2N2CCC[C@@H]2CO)OCCCN1C1CC1 returned TTR transcr act 0.
Screening COC(=O)[C@@]12C[C@@H](CC(=O)N3CCCC3)C(=O)N(Cc3ccco3)C1=CCC(C)(C)C2 returned TTR transcr act -1.
Screening Nc1nc(-c2ccccc2)cn1/N=C/c1ccccc1 returned TTR transcr act 1.
O=C(NCc1cccc(Cl)c1)NC(=O)c1csc([N+](=O)[O-])c1 was read as TTR transcr act 12*, HuH7 TTR inh -9 and TTR act confirm 0.
`CCNc1ncnc2c1cnn2C1CCCO1` (centres undefined) gave TTR transcr act 10*, HuH7 TTR inh -8 and TTR act confirm 1.
`CC(C)CN1C(=O)C[C@]2(C(=O)N(C)c3ccc(NC(=O)C(C)(C)C)cc32)C1c1ccccc1` (some centres undefined) gave TTR transcr act 0.
`O=C(Nc1cccc(Br)c1)OC1CC2CC1[C@H]1CCCCN1C2` (some centres undefined) gave TTR transcr act 0.
`COc1ccc(S(=O)(=O)Nc2ccc(C)cn2)cc1` gave TTR transcr act 14*, HuH7 TTR inh -12 and TTR act confirm 6.
For COC(=O)C1=C(C)OC(N)=C(C#N)C1c1ccccc1F (centres undefined) the results were TTR transcr act 2.
Screening COc1ccc(-n2c(C)cc(C(=O)COC(=O)c3cc(NC(=O)c4cccs4)c(OC)c(OC)c3)c2C)cc1 returned TTR transcr act 9.8*, HuH7 TTR inh -12 and TTR act confirm 0.
`O=C(COC(=O)c1cccnc1Cl)Nc1cccc(S(=O)(=O)N2CCOCC2)c1` gave TTR transcr act -1.
Screening O=C(COC(=O)c1cccc([N+](=O)[O-])c1)Nc1ncc(Br)s1 returned TTR transcr act 2.
`CCN(CC)S(=O)(=O)c1ccc(C(=O)NCC(=O)NCc2ccc3c(c2)OCO3)cc1` gave TTR transcr act -1.
`CC1CCCCC1NS(=O)(=O)c1ccc(-n2cnnn2)cc1` (centres undefined) gave TTR transcr act 0.
COc1ccc2c(c1)[C@@]1(NCCc3c1[nH]c1ccc(OC)cc31)C(=O)N2C was read as TTR transcr act 0.
Screening COC(=O)[C@]12C[C@H](CC(=O)N3CCN(C(=O)c4ccco4)CC3)C(=O)N(Cc3ccco3)C1=C[C@H](COCc1ccccc1)O[C@@H]2C returned TTR transcr act 3.
For COC(=O)[C@]12C[C@H](CC(=O)N3CCSCC3)C(=O)N(Cc3ccc4c(c3)OCO4)C1=C[C@H](C(C)C)O[C@@H]2C1CC1 the results were TTR transcr act 1.
Cc1ccc(CN2CCCCC(NC(=O)c3ccccc3)C2=O)cc1 (centres undefined) was read as TTR transcr act 0.
Screening CCn1c(SCc2nc3ccccc3s2)nnc1-c1cccs1 returned TTR transcr act 15*, HuH7 TTR inh -23 and TTR act confirm 0.
For O=C(COC(=O)c1ccc[nH]c1=O)NC1CCCc2ccccc21 (centres undefined) the results were TTR transcr act -1.
Screening C[C@H](NC(=O)[C@H]1N2C(=O)c3ccccc3C2SC1(C)C)C(=O)N1CCC[C@H]1CO (some centres undefined) returned TTR transcr act 2.
O=C(Nc1ccc(Cl)cc1)O[C@@H]1CC[C@@]23CCCN2C(=O)CCC[C@H]3C1 was read as TTR transcr act 1.
`CC(C)(C)c1csc(CS(=O)(=O)c2ccccn2)n1` gave TTR transcr act 0.
`COC(=O)[C@]12CCCCC=C1N(Cc1ccc(OC)cc1)C(=O)[C@@H]2CC(=O)NCc1ccccc1` gave TTR transcr act -1.
`COc1ccc(S(=O)(=O)N2CCCC2C(=O)NCc2ccccc2Cl)cc1` (centres undefined) gave TTR transcr act -2.
O=C1CC(NNc2ccccc2)C(=O)N1c1ccccc1 (centres undefined) was read as TTR transcr act 11*, HuH7 TTR inh 2 and TTR act confirm -1.
For COc1ccc(C(c2ccc(OC)cc2)N2CCN(C(=O)c3noc(C)c3[N+](=O)[O-])CC2)cc1 the results were TTR transcr act 0.
Screening COC(=O)C(Cc1ccccc1)NC(=O)c1cc(S(=O)(=O)N(C)C)ccc1Cl (centres undefined) returned TTR transcr act -2.
COC(=O)c1ccc(NC(=O)CCN2CCCCC2)cc1 was read as TTR transcr act 10*, HuH7 TTR inh -3 and TTR act confirm -1.
COC(=O)c1cc(C)oc1C was read as TTR transcr act 7.

High-throughput results deposited in PubChem by The Scripps Research Institute Molecular Screening Center.
